Results from PubChem BioAssay (NCI).
This is part of a sample that, as a whole, favours compounds with a hit. Of some 79,000 tested, about 15% had one in any assay. No stated cut-off is given here; in the data, active means growth inhibition above about 70%; inactive means the rest.

Legend:
[1] = NCI Yeast Anticancer Drug Screen. Data for the rad50 strain (AID 155);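 further: 0% = growth of vehicle-only cultures of the same strain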; settings: S. cerevisiae rad50 strain growth inhibition, hits give high values; at 50.0 µM unless noted
Method in brief: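 Inhibition values express reduced yeast growth in compound-treated cultures relative to vehicle-treated controls.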

[2] = NCI Yeast Anticancer Drug Screen. Data for the mec2-1 strain (AID 157); settings: S. cerevisiae mec2-1 strain, hits give high values; at 50.0 µM unless noted
Method in brief: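 Growth inhibition is read against vehicle-treated controls after compound exposure of the mec2-1 yeast strain, which is defective in DNA damage repair or cell cycle control.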

[3] = NCI Yeast Anticancer Drug Screen. Data for the sgs1 mgt1 strain (AID 161);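 further: 0% = growth of cultures given vehicle only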; settings: S. cerevisiae sgs1 mgt1 strain, hits give high values; at 50.0 µM unless noted
Method in brief: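 Yeast cells carrying a defined DNA-repair defect were exposed to test compounds. Growth inhibition was measured relative to vehicle-treated controls.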

[4] = NCI Yeast Anticancer Drug Screen. Data for the cln2 rad14 strain (AID 165);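 further: 0% = growth equal to vehicle treated cultures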; settings: S. cerevisiae cln2 rad14 strain, hits give high values; at 50.0 µM unless noted
Method in brief: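 Growth inhibition, relative to vehicle-treated controls, is the read-out. The test organism is a yeast strain with defined genetic alterations, cln2 rad14.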

[5] = NCI Yeast Anticancer Drug Screen. Data for the bub3 strain (AID 167); settings: S. cerevisiae bub3 mutant strain, hits give high values; at 50.0 µM unless noted
Method in brief: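 Steps: expose the mutant yeast strain to compound; grow alongside vehicle-treated cultures; measure growth; express inhibition against the vehicle cultures.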

[6] = NCI Yeast Anticancer Drug Screen. Data for the mlh1 rad18 strain (AID 175); settings: S. cerevisiae mlh1 rad18 strain growth inhibition, hits give high values; at 50.0 µM unless noted
Method in brief: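 Cells of a genetically altered yeast strain, deficient in DNA damage repair, were treated with compound. Their growth was then compared with that of vehicle-treated cultures to give inhibition.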

Measured: growth inhibition

N#CCSc1ncnc2nc[nH]c12
inactive: [1] 4.25% | [2] 1.65% | [3] -5.95% | [4] 5.6% | [5] 4.8% | [6] 0.15%

Cc1ccc(S(=O)(=O)N(C)c2ccc3c(c2)C(=O)c2ccccc2-3)cc1
inactive: [1] 20.6% | [2] 14.2% | [3] 37% | [4] -44.5% | [5] 56% | [6] 26.4%

COc1ccccc1/C=C1\C(=O)N(C(=O)c2ccc(NC(C)=O)cc2)N=C1C
inactive: [1] 1.6% | [2] -27.1% | [3] -34.8% | [4] -3.2% | [5] -23.9% | [6] -26.1%

O=c1[nH]c2cccc([N+](=O)[O-])c2c2ccccc12
inactive: [1] 5.85% | [2] 26.6% | [3] 14.1% | [4] 23% | [5] -6.35% | [6] 11.2%

Cc1cc2cccc(Cl)c2nc1C(=O)c1ccccc1
inactive: [1] -9.3% | [2] -12.3% | [3] -9.3% | [4] 22.4% | [5] -7.4% | [6] -12.6%

CC(Sc1nc(N)nc2nc[nH]c12)C(=O)O (centres undefined)
inactive: [1] -15.2% | [2] -3.55% | [3] -11.3% | [4] -23.6% | [5] 4.15% | [6] 11%

O=C1CCCC(=O)N1n1c(Cc2ccc(Cl)cc2)n[nH]c1=O
inactive: [1] -31.6% | [2] -11.8% | [3] 1.3% | [4] 7.5% | [5] -19.6% | [6] -1.5%

CNCc1cc(Br)cc(Br)c1O
inactive: [1] 6.9% | [2] -6.2% | [3] 15.4% | [4] -43.1% | [5] 1.45% | [6] -2.6%

CC(=O)c1ccc(O)c(/C=C2\CCOC2=O)c1
inactive: [1] 8.2% | [2] 8.4% | [3] -9% | [4] -3.45% | [5] 9.55% | [6] 7.7%

C(=Nc1cccnc1)c1ccc(C=Nc2cccnc2)cc1
inactive: [1] 21.9% | [2] 37.5% | [3] 30.3% | [4] 25.1% | [5] 33.8% | [6] 33%

CN(Cc1ccccc1)c1cc(=O)n(C)c(=O)[nH]1
inactive: [1] 7.3% | [2] 15.8% | [3] 35.8% | [4] 14% | [5] 25.6% | [6] -6.8%

COc1cc(NC(C)=O)c2c(c1)SCC(=O)N2
inactive: [1] 3.2% | [2] -34.5% | [3] -3.7% | [4] 5.2% | [5] 24% | [6] 1.4%

CC(=O)Cc1ncn(-c2cc(C)on2)n1
inactive: [1] -9.4% | [2] -20.4% | [3] -18.1% | [4] 11.6% | [5] -1.45% | [6] -13.7%

O=C(CCC(=O)c1ccccc1)NCc1ccccc1
inactive: [1] 11.2% | [2] -6.2% | [3] 4.4% | [4] 5.55% | [5] 6.5% | [6] 2.1%

O=C(Nc1ccccc1C(F)(F)F)C(c1ccccc1)c1ccccc1
inactive: [1] 19.5% | [2] 12.2% | [3] 8.15% | [4] 9.55% | [5] 10.8% | [6] 3.35%

CC(=O)CCCCC(=O)Nc1ccc(CC(NC(=O)OC(C)(C)C)C(=O)NCC(=O)OCc2ccccc2)cc1 (centres undefined)
inactive: [1] -38.5% | [2] -4.5% | [3] -1.6% | [4] 8.85% | [5] 10% | [6] -12.1%

CC(C)(C)NNC(=O)CCn1[nH]c(=O)c(Cl)c(Cl)c1=O
inactive: [1] -0.8% | [2] -5.25% | [3] -18.9% | [4] -2.25% | [5] -16% | [6] -12.3%

Nc1nc2c(ncn2-c2ccc(Br)cc2)c(=O)[nH]1
inactive: [1] 15.2% | [2] -1.6% | [3] 20.9% | [4] 32.1% | [5] -4.8% | [6] 59.8%

Nc1ccc2c(C(F)(F)F)cc(=O)oc2c1
inactive: [1] 14.2% | [2] -2.2% | [3] 8.2% | [4] -29.6% | [5] 8.55% | [6] 8.8%

COCCC(=O)OCCC(C)OC (centres undefined)
inactive: [1] 21.6% | [2] -4.1% | [3] 3.65% | [4] 1.95% | [5] -42.2% | [6] -11.2%

O=S(=O)(O)CCCOC1COc2ccccc2OCCOCCOc2ccccc2OC1
inactive: [1] -0.65% | [2] 1.65% | [3] -15.5% | [4] -6.45% | [5] -4.1% | [6] -7.55%

CC(C)NC(=O)OCc1c(COC(=O)NC(C)C)c(-c2ccccc2)n(C)c1-c1ccccc1
inactive: [1] 12.6% | [2] 2.05% | [3] 6.05% | [4] -5.7% | [5] 1.85% | [6] 32.8%

Cc1cc(C)c2ccc(Cl)nc2n1
inactive: [1] -6.75% | [2] 0.55% | [3] -7.35% | [4] 9.35% | [5] -4.35% | [6] 6.1%

CC1=CCC(C(C)C)C2CC(C)(O)CCC12 (centres undefined)
inactive: [1] -3.1% | [2] -1.8% | [3] 7.15% | [4] -24.9% | [5] -4.35% | [6] 0.95%

O/N=C/c1ccco1
inactive: [1] 1.2% | [2] -9.85% | [3] 7.75% | [4] -1.15% | [5] -6.55% | [6] 16.1%

CC1C(c2ccccc2)OCCN1C(=S)Nc1ccccc1 (centres undefined)
inactive: [1] 34.9% | [2] 34.2% | [3] 45.6% | [4] -16.6% | [5] 35.2% | [6] 25.4%

CC(C)OC(=O)/C=C/CCCC1CCCCC1
inactive: [1] -10.5% | [2] 6.15% | [3] 7.95% | [4] 2.35% | [5] 18.7% | [6] -15.2%

C/C=C(/I)CBr
inactive: [1] 28.4% | [2] 1.1% | [3] 1.75% | [4] 3.05% | [5] 12.2% | [6] 21.3%

COC(=O)CCn1cnc2c(SC)ncnc21
inactive: [1] -27.2% | [2] 16.2% | [3] -44% | [4] 21.5% | [5] 19.2% | [6] -12.7%

COc1ccc(OC)c(/C=N\NC(=O)N/N=C/c2cc(OC)ccc2OC)c1
inactive: [1] -9.4% | [2] -20.6% | [3] 11.3% | [4] -2.05% | [5] 22.8% | [6] -3.9%

CC(=O)CCn1[nH]c(=O)c2ccccc2c1=O
inactive: [1] -2.05% | [2] 7.35% | [3] 1.6% | [4] 7.9% | [5] -3.15% | [6] 10.9%

O=C(Cc1ccccc1)SC(=O)Cc1ccccc1
inactive: [1] -0.05% | [2] 28.8% | [3] 18.6% | [4] -8.9% | [5] 39.4% | [6] 10%

Cc1ccc(S(=O)(=O)CCC#N)cc1
inactive: [1] 0.25% | [2] 8.2% | [3] -5.65% | [4] -9.35% | [5] -8.2% | [6] -11.7%

CCN(CC)C(=S)Oc1ccc(OC(=S)N(CC)CC)cc1
inactive: [1] 30.6% | [2] 7.1% | [3] -0.95% | [4] -6.75% | [5] -2.85% | [6] -7.35%

COc1ccc(/C(C)=C\C(=O)O)c(O)c1OC
inactive: [1] 5.9% | [2] 6.85% | [3] -4.65% | [4] 3.55% | [5] 22.1% | [6] 7.8%

O=C1c2ccccc2C(=O)N1/N=[N+](\[O-])c1ccccc1
inactive: [1] 3.55% | [2] 0.3% | [3] 17.2% | [4] 7.3% | [5] 25.3% | [6] 40.8%

CCOC(=O)c1cc2ccccc2cc1N=N
inactive: [1] 8.3% | [2] 16.7% | [3] 15% | [4] -2.7% | [5] 23.2% | [6] 28.8%

CCSC(=Nc1nc2ccc([N+](=O)[O-])cc2s1)SCC
inactive: [1] 43.5% | [2] 31.4% | [3] 33.5% | [4] 14.1% | [5] 25.5% | [6] 12.2%

COc1ccc(-c2nc(Sc3c([N+](=O)[O-])ncn3C)n[nH]2)cc1
inactive: [1] -1.25% | [2] 5.75% | [3] 3.7% | [4] 25.7% | [5] 12.5% | [6] -6.6%
